An excerpt weighted towards active compounds, which were near 19% of everything screened.
HT1080 IDH1KD tx = qHTS for induction of synthetic lethality in tumor cells producing 2HG: qHTS for the HT-1080-IDH1KD cell line. Potency, µM (series often up to 46.1 µM), most hits filed as cytotoxic. actives 2% (n = 360,000). HT-1080 IDH1 knockdown viability, ATP luminescence, 48 h. AID 686971, 2013
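Knockdown cells (IDH1KD HT-1080) received compounds 2 h after plating at 750 cells/well and were kept 48 h at 37 °C in 5% FBS RPMI. A CellTiter-Glo luminescence read gave % activity for curve fitting.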
DT40 TDP1 CPT = qHTS for Inhibitors of human tyrosyl-DNA phosphodiesterase 1 (TDP1): qHTS in cells in presence of CPT; chicken DT40 Tdp1-/-;hTDP1 cells + 20 nM CPT, ATP luminescence, 48 h; Potency, µM (doses to about 46.2 µM), actives largely listed as inhibitors; actives 12% (n = 420,000); further: nearly all actives have a fitted effect of over 55% in size
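Cell growth measured by CellTiter-Glo luminescence after a minimum 48 h, 37 C compound exposure with 20 nM CPT in Tdp1-knockout DT40 cells stably expressing hTDP1, seeded 400/well; qHTS titration format.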
IL1B secr inh = qHTS for Inhibitors of Inflammasome Signaling: IL-1-beta AlphaLISA Primary Screen | AID 743279, 2014 | actives 4.7% (n = 360,000) | activity change, % at 57.5 µM | THP-1 LPS/ATP IL-1B secretion, AlphaLISA, 16 h; stronger effect = lower value; in the data active means activity change below about -50%; inconclusive means mostly about -30% to -49%
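Secreted IL-1B measured by AlphaLISA bead assay after 16 h compound exposure of THP-1 cells; compounds (final up to 57.5 uM) added 1 h before LPS (250 ng/mL) and ATP (1.25 mM) stimulation; lower signal means less secretion.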
HT1080-NT tox = qHTS for induction of synthetic lethality in tumor cells producing 2HG: qHTS for the HT-1080-NT fibrosarcoma cell line. actives 1.6% (n = 360,000). HT-1080-NT fibrosarcoma viability, CellTiter-Glo ATP luminescence, 48 h. Potency, µM (series often up to 46.1 µM), most hits filed as cytotoxic;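 further: NT is the 2HG producing partner of a matched IDH1 knockdown line; nearly all actives have a fitted effect of over 55% in size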
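Fibrosarcoma NT cells, 750 per well in 5% FBS RPMI, were exposed to compound for 48 hours. Viability: CellTiter-Glo luminescence.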
DT40 TDP1 no CPT = qHTS for Inhibitors of human tyrosyl-DNA phosphodiesterase 1 (TDP1): qHTS in cells in absence of CPT; DT40 Tdp1-/- hTDP1 cells, no CPT, ATP luminescence, 48 h; Potency, µM (titrated, usually from 46.2 µM), usual class: inhibitors; actives 15% (n = 420,000); AID 686978, 2013; further: nearly all actives have a fitted effect of over 55% in size
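Growth kinetics read by CellTiter-Glo luminescence after ≥48 hr at 37 °C. Cells: DT40 Tdp1-/- stably carrying human TDP1, 400 per well, compound exposure in the absence of CPT (DMSO vehicle).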
Hits are given with their value; . = inactive; ? = inconclusive; / = no result shown; [ ] = dose if it differs, or a comment. Unless noted, the call rests on the fitted dose curve; in most records, active means well fitted curve in the direction sought with a large enough effect; inconclusive means small, poorly fitted or top-dose-only effect, or another doubt; inactive means no such curve, though single readings can be large; an effect the other way counts as inactive or inconclusive.

SMILES | HT1080 IDH1KD tx | DT40 TDP1 CPT | IL1B secr inh | HT1080-NT tox | DT40 TDP1 no CPT
Cc1noc(C)c1CSCC(=O)N(C)CC(=O)Nc1ccccc1C(F)(F)F | . | . | . | . | .
COc1cc2sc(-c3ccccc3OC)c(-c3ccc(OCCN4CCCCC4)cc3)c2cc1OC | ? | ? | . | ? | ?
CC(OC(=O)c1cc2sccc2n1C)C(=O)NCc1ccc(F)cc1 (stereo not given) | ? | . | . | . | .
COc1ccc(CCNC(=O)CCc2cn(C)c3ccccc23)c(OC)c1OC | . | . | . | . | .
CC(C)C[C@H](NC(=O)N1CCn2c1nc1ccccc12)C(=O)NCCc1ccccc1 | . | ? | -51 | . | ?
C=CCOc1ccc(/C=C/C(=O)OCC(=O)NCc2cccc(OC)c2)cc1 | . | . | . | . | ?
CCN(C[C@H]1N[C@@](Cc2ccccc2)(C(=O)OC)[C@H]2C(=O)N(C)C(=O)[C@@H]12)S(=O)(=O)c1ccc(C(F)(F)F)cc1 | . | 23µM | . | . | 18µM
COc1ccc(-c2nc(CS(=O)(=O)CC(=O)NCCc3cc(OC)ccc3OC)c(C)o2)cc1 | . | ? | . | . | 23µM
Cc1nc2sc3c(NCc4ccco4)ncnc3c2c2c1COC(C)(C)C2 | ? | ? | ? | . | 23.1µM
COc1ccccc1C1CC(c2ccc(NS(C)(=O)=O)cc2)=NN1C(=O)c1ccccc1 (stereo not given) | . | . | . | . | ?
COc1ccc(C(=O)N/N=C(\C)CC(=O)Nc2cccc(C(F)(F)F)c2)cc1 | . | . | . | . | ?
CC(C)(C)[C@H]1CCC(=O)N([C@H](CSc2ccc(Br)cc2)Cc2ccccc2)CC1 | . | 18µM | . | . | 14µM
CC(=O)NC(CCS(C)(=O)=O)C(=O)Nc1ccc(F)cc1Cl (stereo not given) | . | . | . | . | .
CN(C)S(=O)(=O)Nc1cc(F)cc(F)c1 | ? | . | . | . | .
COCCn1c(N)c(N(Cc2ccccc2)C(=O)COc2ccccc2F)c(=O)[nH]c1=O | . | . | . | . | .
CC(=O)Nc1cccc(NC(=O)C(=O)NCCc2csc3nc(-c4ccccc4F)nn23)c1 | / | . | / | / | .
CCc1nc2ccc(C(=O)NCc3ccc4c(c3)OCO4)cn2c1N(CC)CCN(C)C | . | . | . | . | .
CCCn1cnnc1CNC(=O)[C@H]1O[C@@H](n2cnc3c(N)ncnc32)[C@H](O)[C@@H]1O | . | . | . | . | .
CCN(CC)S(=O)(=O)c1ccc(N2CCCCC2)c(NC(=O)C2CCN(C(=O)c3ccc(F)cc3)CC2)c1 | . | ? | ? | . | 23.1µM
CSc1ncc(Cl)c(C(=O)Nc2c(C(=O)c3ccc(C)c(F)c3)oc3ccccc23)n1 | / | . | / | / | .
Cc1cc2[nH]c3c(c[n+](C)c4ccccc34)c2cc1C | 20.6µM | . | -98.6 | ? | 1.64µM
Cc1onc(-c2ccccc2)c1C(=O)NNC(=S)NC(=O)c1ccc(Br)cc1 | ? | ? | . | ? | ?
COCC(=O)OCC(=O)c1cc(C)n(-c2ccc(Br)cc2)c1C | . | ? | . | . | .
CCN(C(=O)c1nn(-c2ccc(OC)cc2)c(=O)c2c1c1ccccc1n2C)c1ccc(OC)cc1 | . | . | . | . | .
CC(=O)Nc1cccc(Oc2ncnc3scc(-c4ccccc4)c23)c1 | . | ? | -53 | . | 10µM
SMILES | HT1080 IDH1KD tx | DT40 TDP1 CPT | IL1B secr inh | HT1080-NT tox | DT40 TDP1 no CPT
CN(C)S(=O)(=O)c1ccc(-c2csc(N/N=C/c3ccco3)n2)cc1 | . | 12µM | -94 | . | 8.2µM
CCCCN(CC)C(=O)CSc1nc2n[nH]c(C)c2c(=N)n1-c1cccc(C)c1 | . | 7.3µM | . | . | 21µM
O=C(Nc1ccccc1C(=O)OCc1cc(=O)n2c3c(sc2n1)CCCC3)c1ccccc1 | / | 21µM | / | / | ?
CCOc1ccccc1CNC(=O)Cn1nc(N2CCN(c3ccccc3)CC2)ccc1=O | / | 20.6µM | / | / | 20.6µM
OCc1ccccc1CNCc1ccccc1 | .[9.24 µM] | . | . | . | .
COC(=O)C1CCN(Cc2cn(Cc3ccccc3)nc2-c2cc3ccccc3o2)CC1 | . | ? | . | . | 26µM
CCCOc1ccc(C2c3c(-c4ccccc4O)n[nH]c3C(=O)N2CCc2ccccc2)cc1OCC (stereo not given) | / | 12µM | / | / | 13µM
COC(=O)c1cc(S(=O)(=O)N(Cc2ccccc2)C(C)(C)C)c[nH]1 | 23µM | 18µM | . | ? | 16µM
CC(=O)Nc1ccc(S(=O)(=O)NC2(C(F)(F)F)NC(=O)N(c3ccc(C)cc3)C2=O)cc1 (stereo not given) | . | . | . | . | .
Cc1ccc(F)c(S(=O)(=O)NC(=O)C2(C)CCN2C(=O)Cc2ccc(-c3ccccc3)cc2)c1 (stereo not given) | . | . | . | . | ?
CCOC(=O)c1scc(-c2ccccc2)c1S(=O)(=O)N1CCN(c2ccc(Cl)cc2)CC1 | / | ? | / | / | 13µM
O=C(c1ccc(Cl)c(Cl)c1)N1CCC(=O)N(C(COCc2cccc(C(F)(F)F)c2)Cc2ccccc2)CC1 (stereo not given) | ? | ? | -86.2 | ? | ?
CCC(C(=O)NC1CCC(C)CC1)n1nc(C)c2sc3ccccc3c2c1=O (stereo not given) | / | 15µM | / | / | 15µM
COc1ccc(CCNS(=O)(=O)c2ccc3c(c2)CCCC3)cc1OC | . | ? | . | . | ?
O=C(NCCc1ccccc1)c1ccc(Cl)nc1 | . | . | . | . | .
CCOC(=O)C1CCCN(C(=O)c2ccc3c(c2)sc2nc(-c4cccc(OC)c4)cn23)C1 (stereo not given) | / | 18.4µM | / | / | 14.6µM
CC(=O)Nc1ccc2[nH]c3ccccc3c2c1 | . | . | . | . | .
CCOC(=O)C1(CCOC)CCN(Cc2cnc(-c3cccc(C)c3)nc2)CC1 | . | ? | . | . | 16µM
Cc1ccc(C(=O)N2CCCN(c3nc4cc5c(cc4cc3C#N)OCO5)CC2)cc1 | 21µM | ? | . | ? | 15µM
Cc1sc(N/N=C/c2ccco2)nc1-c1ccccc1 | . | ? | . | . | 23µM
Cn1c(N)c(C(=O)COC(=O)Cc2ccc(F)cc2)c(=O)n(C)c1=O | . | . | . | . | .
CCOC(=O)c1c(C)n(C)c2ccc(OCC(O)CN3C(=O)c4ccccc4S3(=O)=O)cc12 (stereo not given) | ? | 16µM | . | . | 16µM
CC(=O)OC(COC1C[C@@H]2CC[C@@]1(C)C2(C)C)C[N+]1(C)CCCCC1 (stereo not given in full) | . | ? | . | . | 18.4µM

Screening results deposited in PubChem BioAssay by National Center for Advancing Translational Sciences (NCATS).
